# This is part of a sample that, as a whole, favours compounds with a hit. Of some 83,000 tested, about 20% had one in any assay.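 Compound tested at a single concentration for 48 hours in 96-well plates; a percent growth value below 10 was scored as active.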 A number with no mark means an inactive call. Calls of active or inactive are those of the source.
# What was measured:
# Assay in all cases: NCI-60 one-dose screen, 48 h (100 = growth as untreated, 0 = no growth, -100 = all killed)
# Details in all cases: 10 µM unless noted
# [1] = system: SR leukemia
# [2] = system: RPMI-8226 leukemia
# [3] = system: OVCAR-8 ovarian
# [4] = system: OVCAR-5 ovarian
# [5] = system: OVCAR-4 ovarian
# [6] = system: IGROV1 ovarian
# [7] = system: OVCAR-3 ovarian
# [8] = system: HS 578T breast
# [9] = system: NCI/ADR-RES ovarian
# [10] = system: T-47D breast
# [11] = system: BT-549 breast
# [12] = system: MDA-MB-435 melanoma
# [13] = system: SW-620 colon
# [14] = system: MCF7 breast
# [15] = system: HCT-116 colon
# [16] = system: HCC-2998 colon
# [17] = system: KM12 colon
# [18] = system: SK-OV-3 ovarian
SMILES,growth [1],growth [2],growth [3],growth [4],growth [5],growth [6],growth [7],growth [8],growth [9],growth [10],growth [11],growth [12],growth [13],growth [14],growth [15],growth [16],growth [17],growth [18] [%]
O=C1c2cc3c(cc2-c2c1c1ccc(Cl)cc1c(=O)n2C[C@H](O)CO)OCO3,-2.7% (active),-11.9% (active),3.37% (active),-7.3% (active),4.86% (active),8% (active),-17.3% (active),26.2%,3.2% (active),-6.44% (active),1.39% (active),-59.7% (active),-4.07% (active),-1.79% (active),-25.6% (active),4.32% (active),-14.4% (active),–
CC1=NN(c2ccc(Cl)cc2)CC1(C)N=O (stereo not drawn),33%,89.3%,88.2%,126%,77.3%,–,62.1%,–,94.4%,60.8%,86.1%,48.5%,–,29.7%,30.9%,102%,99.5%,114
CCN(CC)CCCC(C)Nc1ccc2cc(OC)ccc2n1 (stereo not drawn),120%,97%,99.8%,109%,62%,–,98.8%,–,108%,103%,107%,104%,94.4%,84.2%,102%,101%,93.2%,113
CCOC(=O)c1c(-c2ccc(Cl)cc2)c(C#N)c2c(C#N)c(N)nn2c1N,11.9%,49.3%,75.9%,83.4%,77.3%,62.2%,65.4%,75.3%,63.1%,46.5%,68.5%,5.38% (active),52.6%,37.6%,59.5%,83.6%,58.7%,–
Nc1ccc([N+](=O)[O-])cc1N=C/C=C/c1ccccc1,35.5%,25.6%,79.9%,90.9%,79.4%,–,84.1%,67.4%,50.9%,66.2%,55%,5.57% (active),35.3%,51.5%,67.2%,73%,40.3%,87.6
Fc1ccc2c(c1)c(-c1nc(-c3c[nH]c4ncccc34)cs1)cn2CCCN1CCOCC1,12.1%,36.6%,59.7%,82.3%,56.2%,38.6%,59.8%,38.3%,59.2%,38.1%,69.5%,-17.1% (active),24.9%,22%,40.4%,74.3%,22.5%,–
CC[C@H](C)[C@H](NC(=O)[C@H](CCCNC(=N)N)NC(=O)[C@H](Cc1c[nH]c2ccccc12)NC(=O)[C@@H](NC(=O)[C@H](CCCCN)NC(=O)[C@H](CCCCN)NC(=O)[C@@H](NC(=O)[C@@H](NC(=O)[C@@H](NC(=O)[C@H](CCCCN)NC(=O)[C@H](Cc1ccccc1)NC(=O)[C@H](CCCCN)NC(=O)[C@H](CCCCN)NC(=O)[C@H](Cc1ccccc1)NC(=O)[C@@H](NC(=O)[C@@H](N)CCCCN)[C@@H](C)CC)[C@@H](C)O)[C@@H](C)CC)[C@@H](C)CC)C(C)C)C(=O)N[C@@H](Cc1ccccc1)C(=O)NCC(=O)N[C@@H](CCCNC(=N)N)C(=O)N[C@@H](Cc1ccccc1)C(N)=O,1.72% (active),-18% (active),0.804% (active),-46.1% (active),-31.3% (active),-25.8% (active),-23.8% (active),-21.3% (active),-11.9% (active),-30.1% (active),32.5%,-17% (active),-14.9% (active),-17% (active),-3.28% (active),10.6%,-25.6% (active),–
C=C1C(=O)O[C@H]2[C@H]1CC/C(COC(=O)NCc1ccc(Cn3c(=O)sn(-c4ccc(OC)cc4)c3=O)cc1)=C\CC[C@@]1(C)O[C@@H]21,27.3%,-3.82% (active),75.8%,83.6%,35.7%,46.7%,-27.1% (active),90.7%,95.8%,18.5%,73.1%,67.1%,–,20.3%,5.31% (active),97.5%,–,–
Cc1ccc(-c2cc(C(=O)N3N=C(c4ccc(N)cc4)CC3c3ccc(Cl)cc3)c3ccccc3n2)cc1 (stereo not drawn),11.2%,19.9%,25.7%,75.2%,69%,47.4%,14.6%,6.64% (active),21.7%,35.9%,30.8%,-61.7% (active),33.8%,17.8%,11.8%,37.9%,27.9%,–
